Test results: ChEMBL document CHEMBL1961873, “Compounds: GSK PKIS; Assays: Nanosyn kinase panel” (2012)

How the values were obtained:
[1] = target: Mitogen-activated protein kinase kinase kinase kinase 4 (Homo sapiens) (UniProt O95819); conditions: at 1 µM;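 also: reported figure is an averaged inhibition value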
[2] = target: Dual specificity mitogen-activated protein kinase kinase 1 (Homo sapiens) (UniProt Q02750); conditions: at 0.1 µM
[3] = target: Dual specificity mitogen-activated protein kinase kinase 1 (Homo sapiens) (UniProt Q02750); conditions: at 1 µM
[4] = target: Misshapen-like kinase 1 (Homo sapiens) (UniProt Q8N4C8); conditions: at 0.1 µM
Misshapen-like kinase 1 (Homo sapiens), sequence (Q8N4C8 whole entry, looked up): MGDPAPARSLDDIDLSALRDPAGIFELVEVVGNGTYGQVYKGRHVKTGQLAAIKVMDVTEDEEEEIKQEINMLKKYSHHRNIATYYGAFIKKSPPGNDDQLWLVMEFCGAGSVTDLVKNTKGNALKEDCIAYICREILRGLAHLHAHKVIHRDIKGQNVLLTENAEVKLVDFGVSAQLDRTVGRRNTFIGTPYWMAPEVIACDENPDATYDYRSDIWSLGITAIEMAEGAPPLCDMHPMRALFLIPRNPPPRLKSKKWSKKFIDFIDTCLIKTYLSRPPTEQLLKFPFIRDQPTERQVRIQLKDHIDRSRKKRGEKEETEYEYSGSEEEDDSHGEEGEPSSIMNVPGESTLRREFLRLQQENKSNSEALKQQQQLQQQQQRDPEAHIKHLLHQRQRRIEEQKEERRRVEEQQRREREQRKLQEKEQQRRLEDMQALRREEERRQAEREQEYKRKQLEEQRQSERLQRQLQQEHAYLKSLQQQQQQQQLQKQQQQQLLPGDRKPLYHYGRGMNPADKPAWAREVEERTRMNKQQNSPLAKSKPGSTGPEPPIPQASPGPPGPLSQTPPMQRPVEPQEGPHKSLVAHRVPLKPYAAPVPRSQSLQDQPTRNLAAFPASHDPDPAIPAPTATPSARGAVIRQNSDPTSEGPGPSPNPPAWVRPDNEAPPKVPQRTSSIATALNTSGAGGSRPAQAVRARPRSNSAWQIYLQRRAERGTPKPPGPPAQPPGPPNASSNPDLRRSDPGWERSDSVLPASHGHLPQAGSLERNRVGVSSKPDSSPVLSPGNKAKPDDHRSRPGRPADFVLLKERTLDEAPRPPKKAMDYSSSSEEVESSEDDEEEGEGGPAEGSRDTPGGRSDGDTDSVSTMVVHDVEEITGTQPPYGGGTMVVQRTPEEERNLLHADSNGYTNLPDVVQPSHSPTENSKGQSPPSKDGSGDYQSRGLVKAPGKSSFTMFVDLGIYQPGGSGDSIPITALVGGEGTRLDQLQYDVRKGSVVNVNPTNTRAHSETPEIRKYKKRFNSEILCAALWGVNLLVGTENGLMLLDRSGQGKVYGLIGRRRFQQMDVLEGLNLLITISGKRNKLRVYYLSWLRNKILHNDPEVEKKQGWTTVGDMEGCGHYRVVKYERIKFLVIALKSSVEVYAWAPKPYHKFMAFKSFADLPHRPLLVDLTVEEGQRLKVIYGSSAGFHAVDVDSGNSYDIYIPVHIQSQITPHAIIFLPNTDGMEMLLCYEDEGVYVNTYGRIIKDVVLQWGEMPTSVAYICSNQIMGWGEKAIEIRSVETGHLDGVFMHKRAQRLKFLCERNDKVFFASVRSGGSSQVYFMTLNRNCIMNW

[5] = target: Misshapen-like kinase 1 (Homo sapiens) (UniProt Q8N4C8); conditions: at 1 µM
[6] = target: T1, Serine/threonine-protein kinase 4 (Homo sapiens) (UniProt Q13043); conditions: at 0.1 µM
T1 sequence (whole entry): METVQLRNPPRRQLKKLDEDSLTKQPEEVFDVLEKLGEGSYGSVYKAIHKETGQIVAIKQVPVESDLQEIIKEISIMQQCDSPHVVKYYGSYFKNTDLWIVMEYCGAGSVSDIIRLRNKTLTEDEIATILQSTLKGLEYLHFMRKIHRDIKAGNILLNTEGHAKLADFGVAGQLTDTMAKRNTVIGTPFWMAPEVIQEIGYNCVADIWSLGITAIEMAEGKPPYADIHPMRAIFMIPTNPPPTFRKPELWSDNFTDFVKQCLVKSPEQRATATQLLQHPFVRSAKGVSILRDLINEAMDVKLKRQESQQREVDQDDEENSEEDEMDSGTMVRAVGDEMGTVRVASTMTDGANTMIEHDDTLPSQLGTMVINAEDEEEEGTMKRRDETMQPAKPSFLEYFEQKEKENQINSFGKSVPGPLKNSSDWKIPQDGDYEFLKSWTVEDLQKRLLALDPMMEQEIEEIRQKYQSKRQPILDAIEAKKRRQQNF

[7] = target: T1, Serine/threonine-protein kinase 4 (Homo sapiens); conditions: at 1 µM
[8] = target: T2, Serine/threonine-protein kinase 3 (Homo sapiens) (UniProt Q13188); conditions: at 0.1 µM
T2 sequence (whole entry): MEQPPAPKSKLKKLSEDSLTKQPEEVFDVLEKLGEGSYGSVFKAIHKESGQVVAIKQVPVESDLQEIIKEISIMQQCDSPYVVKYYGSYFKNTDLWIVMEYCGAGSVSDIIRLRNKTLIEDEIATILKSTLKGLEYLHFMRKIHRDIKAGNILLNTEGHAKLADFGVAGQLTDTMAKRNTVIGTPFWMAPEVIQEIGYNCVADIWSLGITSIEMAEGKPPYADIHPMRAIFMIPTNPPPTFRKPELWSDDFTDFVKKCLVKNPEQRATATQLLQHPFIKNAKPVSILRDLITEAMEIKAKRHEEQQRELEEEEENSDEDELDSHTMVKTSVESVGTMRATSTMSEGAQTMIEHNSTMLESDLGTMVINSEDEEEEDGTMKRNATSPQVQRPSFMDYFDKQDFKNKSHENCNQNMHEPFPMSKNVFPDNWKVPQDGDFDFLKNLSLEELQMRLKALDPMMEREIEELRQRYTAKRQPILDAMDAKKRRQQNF

[9] = target: T2, Serine/threonine-protein kinase 3 (Homo sapiens); conditions: at 1 µM
[10] = target: Serine/threonine-protein kinase 26 (Homo sapiens) (UniProt Q9P289); conditions: at 0.1 µM
Serine/threonine-protein kinase 26 (Homo sapiens), sequence (Q9P289 2-416 limits assumed): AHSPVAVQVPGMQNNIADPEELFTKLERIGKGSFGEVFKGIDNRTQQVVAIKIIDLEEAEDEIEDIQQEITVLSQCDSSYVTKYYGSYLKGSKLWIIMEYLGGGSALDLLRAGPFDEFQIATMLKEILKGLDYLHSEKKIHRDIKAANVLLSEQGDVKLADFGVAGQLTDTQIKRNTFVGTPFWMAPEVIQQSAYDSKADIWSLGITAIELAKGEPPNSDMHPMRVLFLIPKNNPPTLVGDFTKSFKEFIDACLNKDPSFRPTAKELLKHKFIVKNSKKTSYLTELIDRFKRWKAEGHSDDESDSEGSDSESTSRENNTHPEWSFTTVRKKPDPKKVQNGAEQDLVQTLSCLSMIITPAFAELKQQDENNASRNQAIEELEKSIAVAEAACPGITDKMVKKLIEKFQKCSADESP

[11] = target: Serine/threonine-protein kinase PAK 1 (Homo sapiens) (UniProt Q13153); conditions: at 0.1 µM
[12] = target: Serine/threonine-protein kinase PAK 1 (Homo sapiens) (UniProt Q13153); conditions: at 1 µM
[13] = target: Serine/threonine-protein kinase PAK 2 (Homo sapiens) (UniProt Q13177); conditions: at 0.1 µM
Serine/threonine-protein kinase PAK 2 (Homo sapiens), sequence (Q13177 whole entry): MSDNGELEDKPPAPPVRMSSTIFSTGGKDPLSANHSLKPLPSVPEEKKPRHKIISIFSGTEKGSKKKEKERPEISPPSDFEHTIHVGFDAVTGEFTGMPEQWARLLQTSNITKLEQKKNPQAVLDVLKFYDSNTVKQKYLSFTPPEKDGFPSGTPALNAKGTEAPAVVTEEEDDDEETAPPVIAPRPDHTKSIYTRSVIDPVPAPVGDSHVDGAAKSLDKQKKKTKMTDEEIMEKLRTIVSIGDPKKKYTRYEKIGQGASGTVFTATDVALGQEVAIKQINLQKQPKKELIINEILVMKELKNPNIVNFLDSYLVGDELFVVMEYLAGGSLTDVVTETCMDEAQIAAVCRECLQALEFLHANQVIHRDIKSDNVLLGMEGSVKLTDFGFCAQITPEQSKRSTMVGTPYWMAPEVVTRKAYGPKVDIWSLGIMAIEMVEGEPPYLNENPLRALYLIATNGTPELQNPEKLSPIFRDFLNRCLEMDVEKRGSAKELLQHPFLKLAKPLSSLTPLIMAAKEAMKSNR

[14] = target: Serine/threonine-protein kinase PAK 2 (Homo sapiens) (UniProt Q13177); conditions: at 1 µM
[15] = target: Serine/threonine-protein kinase PAK 3 (Homo sapiens) (UniProt O75914); conditions: at 0.1 µM
Serine/threonine-protein kinase PAK 3 (Homo sapiens), sequence (O75914 whole entry, looked up): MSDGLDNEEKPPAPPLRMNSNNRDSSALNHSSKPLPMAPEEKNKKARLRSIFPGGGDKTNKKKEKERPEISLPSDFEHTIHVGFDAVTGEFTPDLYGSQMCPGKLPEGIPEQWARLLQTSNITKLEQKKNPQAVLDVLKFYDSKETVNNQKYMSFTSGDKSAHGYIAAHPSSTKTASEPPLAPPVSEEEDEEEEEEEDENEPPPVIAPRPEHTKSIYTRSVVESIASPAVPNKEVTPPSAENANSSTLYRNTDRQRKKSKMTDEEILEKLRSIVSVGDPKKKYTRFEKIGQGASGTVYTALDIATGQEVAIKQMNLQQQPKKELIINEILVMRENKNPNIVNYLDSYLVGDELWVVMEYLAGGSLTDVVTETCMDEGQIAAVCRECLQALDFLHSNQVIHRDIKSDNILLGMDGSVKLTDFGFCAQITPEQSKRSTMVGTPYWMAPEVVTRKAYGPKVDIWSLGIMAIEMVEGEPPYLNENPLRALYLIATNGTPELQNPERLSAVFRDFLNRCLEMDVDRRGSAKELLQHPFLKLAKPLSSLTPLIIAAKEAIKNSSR

[16] = target: Serine/threonine-protein kinase PAK 3 (Homo sapiens) (UniProt O75914); conditions: at 1 µM
[17] = target: Serine/threonine-protein kinase PAK 5 (Homo sapiens) (UniProt Q9P286); conditions: at 0.1 µM
Serine/threonine-protein kinase PAK 5 (Homo sapiens), sequence (Q9P286 whole entry, looked up): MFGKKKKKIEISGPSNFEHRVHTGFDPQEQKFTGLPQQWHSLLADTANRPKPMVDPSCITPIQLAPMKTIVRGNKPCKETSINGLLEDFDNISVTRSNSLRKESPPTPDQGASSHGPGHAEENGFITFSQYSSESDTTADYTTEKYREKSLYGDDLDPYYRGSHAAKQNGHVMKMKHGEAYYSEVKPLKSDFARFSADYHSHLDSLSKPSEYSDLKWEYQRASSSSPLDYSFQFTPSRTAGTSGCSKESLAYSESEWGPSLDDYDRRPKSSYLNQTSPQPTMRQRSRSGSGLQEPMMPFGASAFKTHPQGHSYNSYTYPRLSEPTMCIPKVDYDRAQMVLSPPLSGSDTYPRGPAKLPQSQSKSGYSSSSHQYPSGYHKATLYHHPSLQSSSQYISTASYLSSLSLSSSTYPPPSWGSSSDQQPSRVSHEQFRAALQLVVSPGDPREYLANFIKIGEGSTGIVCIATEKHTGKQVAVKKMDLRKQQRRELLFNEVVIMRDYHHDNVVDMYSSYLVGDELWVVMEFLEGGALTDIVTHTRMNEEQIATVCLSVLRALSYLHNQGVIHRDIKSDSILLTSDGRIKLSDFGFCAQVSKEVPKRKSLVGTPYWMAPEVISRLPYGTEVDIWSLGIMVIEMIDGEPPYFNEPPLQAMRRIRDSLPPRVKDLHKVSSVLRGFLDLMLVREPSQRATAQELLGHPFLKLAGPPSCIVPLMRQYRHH

[18] = target: Serine/threonine-protein kinase PAK 5 (Homo sapiens) (UniProt Q9P286); conditions: at 1 µM
[19] = target: Serine/threonine-protein kinase 26 (Homo sapiens) (UniProt Q9P289); conditions: at 1 µM
[20] = target: Serine/threonine-protein kinase PAK 6 (Homo sapiens) (UniProt Q9NQU5); conditions: at 0.1 µM;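 also: mean PAK6 inhibition reported from the GSK PKIS screen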

Mitogen-activated protein kinase kinase kinase kinase 4 (Homo sapiens), sequence (O95819 2-1239 limits assumed): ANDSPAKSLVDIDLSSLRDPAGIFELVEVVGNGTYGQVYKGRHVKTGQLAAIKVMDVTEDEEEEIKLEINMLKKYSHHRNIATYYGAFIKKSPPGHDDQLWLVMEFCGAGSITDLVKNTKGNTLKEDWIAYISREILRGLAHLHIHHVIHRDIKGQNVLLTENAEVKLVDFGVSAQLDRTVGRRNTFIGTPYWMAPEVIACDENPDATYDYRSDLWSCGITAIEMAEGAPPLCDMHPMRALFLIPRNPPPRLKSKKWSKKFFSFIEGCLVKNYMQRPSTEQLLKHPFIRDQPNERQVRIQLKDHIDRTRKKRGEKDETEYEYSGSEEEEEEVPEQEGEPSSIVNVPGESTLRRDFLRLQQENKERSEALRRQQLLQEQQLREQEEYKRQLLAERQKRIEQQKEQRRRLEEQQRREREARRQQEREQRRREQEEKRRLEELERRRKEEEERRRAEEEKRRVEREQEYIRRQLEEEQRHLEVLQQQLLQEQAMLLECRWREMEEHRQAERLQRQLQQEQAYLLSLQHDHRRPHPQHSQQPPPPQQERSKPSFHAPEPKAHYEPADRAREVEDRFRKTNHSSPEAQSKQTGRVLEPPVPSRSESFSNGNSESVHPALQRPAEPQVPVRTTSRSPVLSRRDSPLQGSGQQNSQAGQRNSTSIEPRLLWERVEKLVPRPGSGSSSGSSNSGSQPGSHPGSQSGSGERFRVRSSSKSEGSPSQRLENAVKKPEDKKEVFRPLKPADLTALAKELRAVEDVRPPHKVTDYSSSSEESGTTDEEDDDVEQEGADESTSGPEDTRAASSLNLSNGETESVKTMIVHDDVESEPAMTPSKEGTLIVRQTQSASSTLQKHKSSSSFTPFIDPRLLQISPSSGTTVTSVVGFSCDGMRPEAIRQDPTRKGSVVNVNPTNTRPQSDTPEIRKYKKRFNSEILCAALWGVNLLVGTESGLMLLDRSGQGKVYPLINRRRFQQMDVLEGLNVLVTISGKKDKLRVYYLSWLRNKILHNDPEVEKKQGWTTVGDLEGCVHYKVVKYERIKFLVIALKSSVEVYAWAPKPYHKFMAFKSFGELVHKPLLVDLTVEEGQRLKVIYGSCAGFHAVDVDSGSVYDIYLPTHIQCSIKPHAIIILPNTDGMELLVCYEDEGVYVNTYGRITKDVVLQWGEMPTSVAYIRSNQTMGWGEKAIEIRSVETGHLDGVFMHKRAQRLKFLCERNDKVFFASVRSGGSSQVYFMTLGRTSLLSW

SMILES | inhibition [1] [%] | inhibition [2] [%] | inhibition [3] [%] | inhibition [4] [%] | inhibition [5] [%] | inhibition [6] [%] | inhibition [7] [%] | inhibition [8] [%] | inhibition [9] [%] | inhibition [10] [%] | inhibition [11] [%] | inhibition [12] [%] | inhibition [13] [%] | inhibition [14] [%] | inhibition [15] [%] | inhibition [16] [%] | inhibition [17] [%] | inhibition [18] [%] | inhibition [19] [%] | inhibition [20] [%]
C[C@@H](Oc1cc(-n2cnc3ccc(OCC4CCN(C)CC4)cc32)sc1C(N)=O)c1ccccc1Cl | 11.6 | 6.35 | 5.61 | 6.3 | 10.1 | 14.8 | 56.7 | 11.7 | 39.7 | -8.39 | 9.41 | 11.3 | 3.01 | 3.81 | 6.02 | 6.85 | 5.72 | 7.38 | – | –
NC(=O)c1cc(-c2ccncc2)cc(-c2ccccc2)c1N | 32.3 | 6.3 | 5.89 | 11.2 | 26.1 | 3.19 | 6.8 | 3.96 | 3.58 | -0.07 | 7.55 | 6.44 | 2.07 | 2.41 | 7.15 | 6.71 | 1.02 | 2.18 | -1.56 | -0.84
NS(=O)(=O)c1ccc(N/N=C2\C(=O)Nc3ccc(C(=O)NCCCn4ccnc4)cc32)cc1 | 52.1 | 10.7 | 38 | 9.83 | 41.5 | 28.6 | 75.5 | 22.2 | 70 | -0.28 | 4.13 | 11.5 | 0.82 | 2.78 | 4.22 | 5.04 | – | -1.29 | 6.6 | -2.98
CN1CCN(CCCNc2nc3ccc(Oc4ccc(NC(=O)Nc5cc(C(F)(F)F)ccc5F)cc4)cc3[nH]2)CC1 | 2.12 | 2.3 | 1.94 | 1.67 | 1.26 | 3.59 | 3.57 | 2.61 | 3.55 | 1.41 | 3.77 | 2.58 | 1.22 | 1.06 | 1.62 | 2.65 | 1.27 | 8.65 | 0.74 | -3.01
Fc1ccc(-c2nc3n(c2-c2ccncc2)CCS3)cc1 | 18.3 | 5.23 | 5.11 | 6.96 | 14 | 3.57 | 4.41 | 3.46 | 3.73 | -1.69 | 6.15 | 8.39 | 3.06 | 1.6 | 4.5 | 4.49 | -6.84 | -7.5 | -1.08 | 9.34
COc1cccc(/C=N/Nc2ncnc3c2cnn3-c2cccc(OC)c2)c1 | 10.8 | 3.68 | 2.66 | 5.65 | 10.9 | 2.42 | 3.52 | 3.29 | 3.95 | -3.41 | 7.47 | 6.13 | 1.74 | 1.26 | 2.7 | 4.34 | 1.31 | -2.49 | -1.93 | -3.17
COc1cc2ncn(-c3cc(OCCc4ccccc4)c(C(N)=O)s3)c2cc1OC | 26.2 | 3.24 | 2.39 | 5.52 | 18.8 | 2.99 | 13.6 | 2.95 | 11 | -1.7 | -1.36 | 5.32 | 0.32 | -0.01 | 2.35 | 2.82 | -3.93 | -5.75 | -2.27 | 1.18
